Screening data from PubChem BioAssay.
Not all results are given here.
aSyn UTR act: Activators via SNCA 5'UTR binding, MLPCN; alpha-synuclein 5'UTR reporter, activators screen; activity score, % (tested at 7.5 µM), hits read low; actives 7.1% (n = 300,000); AID 1814, 2009; in the data active = activity score below about -60%
Numbers stand for hits; 0 = inactive.

SMILES	aSyn UTR act
CCOC(=O)N/N=C/c1cn(Cc2ccc(Cl)cc2)c2ccccc12	0
Cc1nc2ccccc2n1CCCOc1ccccc1	-89.2
CC(C)c1ccc(NC(=O)c2snc3ccc(Cl)cc23)cc1	-369
O=C(N/N=C/c1c[nH]c2ccccc12)c1ccc2c(c1)OCCO2	-139.7
COc1ccccc1C(=O)n1nc(-c2ccccc2)nc1NCc1ccco1	-88
O=[N+]([O-])c1cc(Br)cc(C=Nc2ccc3c(c2)OCO3)c1O	-89.0
CC(=O)Nc1ncnc2c1c(-c1ccc(Cl)cc1)nn2C(C)(C)C	0
S=c1[nH]nc(Cn2c(-c3ccccn3)nc3ccccc32)n1-c1ccc2c(c1)OCCO2	-75.3
CCOc1ccc2nc(NC(=O)Cc3cccs3)sc2c1	-136.9
COc1ccc(NC(C)c2ccccc2)cc1 (stereo not given)	-90.7
O=C(c1ccccc1)c1coc2ccc(O)c(Cl)c12	-96
NC(=O)c1ccsc1NC(=O)COc1ccccc1	-136.5
CCSc1nsc(NC(=O)Nc2cccc(OC)c2)n1	-140
COc1c(OC(C)=O)ccc(/C=C/c2ccc3cccc(OC)c3n2)c1[N+](=O)[O-]	-146
CC(=O)c1cccc(NC(=O)Nc2nc(C)cc(C)n2)c1	-85.3
CN(C)C(=O)c1cc(C(=O)c2ccc(C(F)(F)F)cc2)c[nH]1	-151.0
O=C(Nc1cccc2ccccc12)c1ccc([N+](=O)[O-])o1	-179
O=C(Cc1cccs1)Nc1nc2c(s1)CCCC2	-97
O=C(Nc1cccc(Cl)c1)NC1CCCCC1	-120.6
COc1cc(CNCCc2ccc(S(N)(=O)=O)cc2)ccc1OCc1ccc(Cl)cc1	-64.2
COc1ccc(/C=C(\CC(=O)O)c2nc3ccccc3o2)cc1	-108.9
COc1ccc(-c2cn3c(C)c(C(=O)NC(C)(C)C)sc3n2)cc1	-229.2
C=CCn1c(SCC(C)=O)nc2scc(-c3ccc(C)o3)c2c1=O	-150
Cc1ccc(N(CC(=O)Nc2ccc(-c3nc4ccc(C)cc4s3)cc2)S(C)(=O)=O)cc1	-203
Cc1cc2sc3nc(=O)n(-c4ccccc4)c(=O)n3c2cc1C	-159.7
SMILES	aSyn UTR act
CCc1ccc(-n2cc(-c3ccc([N+](=O)[O-])cc3)[nH]c2=S)cc1	-108.2
O=C(NC(=S)Nc1ccc2ncccc2c1)c1ccccc1	-137.1
CCc1ccc(Nc2ncc3c(n2)CC(C)(C)CC3=O)cc1	-141
CCc1c(C)c(C#N)c2nc3ccccc3n2c1Cl	0
CCC(=O)NC(c1ccco1)c1cc(Cl)c2cccnc2c1O (stereo not given)	0
O=C(Nc1ccc(Cl)cn1)c1cc2c(s1)-c1ccccc1OC2	-111
Brc1ccc2oc(-c3ccn[nH]3)cc2c1	-175.0
Cc1ccc2nc(N(CCN(C)C)C(=O)c3cc(Cl)sc3Cl)sc2c1	-133.5
Cc1cc(-c2sccc2Br)nc(-n2cccc2)n1	-86.8
Cc1cc(C)nc(-n2nc(C)c(Sc3ccc(F)cc3)c2N)n1	-182
COc1ccc(/C=C2\CCC/C(=C\C=N\N(C)C)C2=O)cc1	-427.3
Fc1ccc(OCc2nc3ccccc3s2)cc1	-178.3
O=C(Nc1nccs1)c1ccc(N2C(=O)[C@@H]3[C@H](C2=O)[C@H]2C=C[C@@H]3C2)cc1	-147
COc1ccc2oc(-c3ccc(C)c(NC(=O)c4ccc(N5CCOCC5)c([N+](=O)[O-])c4)c3)nc2c1	-94.7
COc1cc(C=O)ccc1OCc1cccc(Br)c1	-152
O=c1c(-c2ccc(O)cc2)coc2cc(O)cc(O)c12	-99.2
O=C(Nc1nnc(C2CC2)s1)c1ccco1	-74.0
CCOc1cc(/C=C(\C#N)C(N)=O)ccc1OCc1c(C)no[n+]1[O-]	-62.8
COc1ccc(N=Cc2oc3ccc4ccccc4c3c2O)cc1	-223.2
c1ccc2c(c1)oc1c(Nc3ccc4c(c3)OCO4)ncnc12	-107.5
Brc1ccc(C2C3=C(Nc4ncnn42)c2ccccc2OC3c2ccncc2)cc1 (stereo not given)	0
CCOc1ccc(/C=C/C(=O)C(C(N)=O)=C2SCCS2)cc1	-162
Cc1[nH]c2ccccc2c1C(=O)CSC(=S)N(C)C	-76.2
C/C(=N\NC(=O)c1ccccc1)c1cccc(Br)c1	-110
O=C(Cn1cc(SCc2cccc(Cl)c2)c2ccccc21)N1CCOCC1	-153
SMILES	aSyn UTR act
COc1cccc(NC(=O)c2ncc(Cl)c(Cl)c2Cl)c1	-223.8
CC(=O)Oc1c(Cl)cc(Cl)cc1/C=C/c1ccc2ccccc2n1	-205
CCCc1nn(C)c(C(=O)Nc2cccc(C)c2)c1Cl	-122.8
c1ccc(CCNc2nc(-c3ccccn3)cs2)cc1	-158
O=C(Nc1nc(-c2ccccn2)cs1)c1cc(Cl)ccc1[N+](=O)[O-]	0
O=C(C1CCCN(c2ncnc3c2nc2n3CCCCC2)C1)N1CCN(c2ccccc2)CC1 (stereo not given)	-148.2
O=C(CCN1C(=O)C2CCCCC2C1=O)Nc1nc(-c2ccccc2)cs1 (stereo not given)	-64.6
Cc1c(OCc2ccc([N+](=O)[O-])cc2)ccc2c3c(c(=O)oc12)CCC3	-114.2
CC(=O)c1ccc(-c2nnc(CCC(=O)N3CCCC(C(=O)CC(C)C)C3)o2)s1 (stereo not given)	-157
O=c1c2ccccc2sn1-c1ccccc1	-115.1
Oc1ccccc1C(Nc1nccs1)c1ccc2cccnc2c1O (stereo not given)	0
COc1ccc(NCN2C(=O)C3C4C=CC(C4)C3C2=O)cc1 (stereo not given)	-67
COc1cccc(NC(=O)c2cc3cccc(OC)c3o/c2=N\O)c1	-80.8
O=C(O)CC(=O)Nc1ccc(Oc2ccc(C(F)(F)F)cn2)c(Cl)c1	0
O=C(N/N=C/c1ccc(N2CCOCC2)s1)c1ccccc1Cl	-116.0
CN(C)c1ccc(Nc2ccc([N+](=O)[O-])cn2)cc1	-162.0
Cc1ccccc1/C(N)=N/OC(=O)c1ccc(F)cc1	-177
N#C/C(=N\Nc1cccc(C(F)(F)F)c1)C(=O)c1ccsc1	-109
O=C(NCCCCCCNC(=O)c1ccc(Br)s1)c1ccc(Br)s1	-108
c1ccc(C[n+]2csc3ccccc32)cc1	-71.5
Cc1ccc(/C(N)=N/OC(=O)CCc2ccccc2)cc1	-129
COc1ccc2oc(=O)c(C(=O)Nc3cccc(C(C)=O)c3)cc2c1	-82
CCOc1ccc(NC(=O)C2C3CC/C=C\CCC32)cc1 (stereo not given)	-86.6
CCC(=O)n1nc(-c2ccc(OC)cc2)nc1NCc1cccs1	-102.4
O=C(Nc1ccc(NC(=O)c2ccco2)c(Cl)c1)c1ccc2c(c1)OCCO2	-76.1
SMILES	aSyn UTR act
Cc1nc(NC(C)C)c2cnn(CCc3ccccc3)c2n1	-133
Cc1cccn2cc(-c3cccc(NC(=O)c4cccs4)c3)nc12	-73.2
Cc1cc(C)n2c(Br)c(CSc3nc4ccccc4s3)nc2n1	-79
Cc1ccc2nc(N3C(=O)C(O)=C(C(=O)c4cc5ccccc5o4)C3c3cccs3)sc2c1 (stereo not given)	-85
COc1ccc(NC(=O)C=C(C)C)cc1Cl	-122
CCOC(=O)C1CCCN(C(=O)CCC(=O)Nc2ccc3nc(N4CCOCC4)cc(C)c3c2)C1 (stereo not given)	-62.7
CCCc1ccc2oc(C(=O)N3CCCC3)c(C)c2c1	-178.9
Cc1cc(C)cc(NC(=O)CSc2nnc(-c3ccccc3Br)o2)c1	-67.2
O=C(Nc1ccc(-c2nc3ccccc3[nH]2)cc1)C1CCCO1 (stereo not given)	0
Cc1cc(N2CCOCC2)nc2ccc(NC(=S)NC(C)C)cc12	-93.5
Cn1nc(OC(=O)Nc2ccc(Cl)cc2)cc1C(F)(F)F	-85
CC(=O)c1cnc(Nc2ccc(C)cc2)s1	-121.7
